# Laboratory results reported in PubChem BioAssay AID434970 (Sanford-Burnham Center for Chemical Genomics, 2010).
# Hit rate of the full screen: of about 11,000 compounds, about 310 (2.8%) were called active. Cut-off read from the data, not from the text of the source: active = activity change below about -85%; inactive = the rest. The entries come from a sample that favours actives as a whole.
# System: intestinal alkaline phosphatase [Mus musculus]
# Assay: activators of mouse IAP, confirmation, biochemical, luminescence, single concentration (AID 434970)
# Conditions: purified mouse IAP, CDP-Star luminescence, 30 min, at 10 µM; activation factor: measured here: IAP activation factor, stronger effect = higher value; activity change, negative = activation: stronger effect = lower value
Structure (SMILES),activation factor,"activity change, negative = activation"
Cc1ccc(-c2csc(N)n2)s1,0.219,78% (inactive)
Cc1ccc(NC(=O)C2CC(=O)NC(N3CCc4ccccc43)=N2)cc1 (stereo not given),0.947,5.35% (inactive)
COC(=O)C1=NN(c2ccccc2)C2(S1)SC(C(C)=O)=C(C)N2c1ccccc1 (stereo not given),0.92,8% (inactive)
COc1cc(C2CC(=O)Oc3ccc(C(C)(C)C)cc32)cc(OC)c1OC (stereo not given),1.07,-6.8% (inactive)
Cc1ccc(CNC(=O)C2(NC(=O)Nc3ccc(C)cc3)CCCCC2)cc1,2.98,-198% (active)
COc1ccc(CNC(=S)Nc2cccc(Cl)c2)cc1,1.25,-24.7% (inactive)
COCC(C)NCc1cccc(OC)c1OC (stereo not given),1.14,-14.2% (inactive)
Cn1c(CCN2CCOCC2)nc2cc(NC(=O)COc3ccc(Cl)cc3)ccc21,0.927,7.3% (inactive)
COc1cccc(N/C(C)=C/C(=O)c2ccc(Br)cc2)c1,1,-0.05% (inactive)
Cc1cc(C)cc(NC(=O)CCc2nc3ccccc3[nH]2)c1,1.04,-3.9% (inactive)
Cc1cc(NC(=O)CN2C(=O)C3CC=CCC3C2=O)no1 (stereo not given),0.929,7.05% (inactive)
CC1CCCC(NC(=S)Nc2ccc(SC(F)F)cc2)C1C (stereo not given),2.09,-109% (active)
COc1ccc(C(=O)NC(Oc2ccccc2)C(Cl)(Cl)Cl)cc1 (stereo not given),1.06,-6.15% (inactive)
O=C(Nc1ccc(Cl)cc1)Nc1ccc(-c2cnco2)cc1,1.34,-34.5% (inactive)
O=C(Nc1cc(Cl)cc(Cl)c1)Nc1cnccn1,1.97,-96.5% (active)
Cc1ccc(C(=O)N2CCOCC2)cc1Cl,0.984,1.65% (inactive)
COc1cccc(-c2cc(C(F)(F)F)n3ncc(C(=O)NCC4CCCO4)c3n2)c1 (stereo not given),1.05,-4.65% (inactive)
CCOC(=O)c1ccc(NC(=O)Nc2ccc3c(c2)OCCO3)cc1,2.06,-106% (active)
CCn1nc(C)c(CN2CCC(C(=O)Nc3cccc(-c4cccc(Cl)c4)c3)CC2)c1C,4.74,-374% (active)
CSc1ccccc1NC(=O)Nc1ccc(F)c(Cl)c1,1.83,-83.2% (inactive)
Cc1ccc(NC(=O)Nc2ccc(F)cc2)cc1Cl,1.51,-50.8% (inactive)
Cc1cc(C)nc(-n2nc(C)c3c(C(F)(F)F)cc(=O)[nH]c32)n1,1.03,-2.7% (inactive)
O=C(Nc1cccc(C(F)(F)F)c1)NC1CCCCC1,2.1,-110% (active)
CCOc1ccc(NC(=O)N2CCC(C(=O)c3ccc(F)cc3)CC2)cc1,1.07,-7.1% (inactive)
CC(=O)c1cccc(NC(=O)Nc2cccnc2)c1,1,-0.35% (inactive)

Structure (SMILES),activation factor,"activity change, negative = activation"
Cc1ccccc1NC(=S)NC(NC(=O)COc1ccccc1)C(Cl)(Cl)Cl (stereo not given),1.73,-73% (inactive)
CSc1cccc(NC(=O)NCc2cccc(CNC(=O)Nc3cccc(SC)c3)c2)c1,1.62,-61.9% (inactive)
Cc1c(Cl)cccc1NC(=O)CCN1CCCCCC1,0.984,1.6% (inactive)
CCCn1ncc(CN2CCC(C(=O)Nc3cccc(-c4cccc(F)c4)c3)CC2)c1C,5.28,-428% (active)
CCOC(=O)CN(C(=O)CN1CCC(n2nnc3cc(C)ccc32)CC1)c1ccccc1,0.982,1.8% (inactive)
Cc1ccc(OCCCC(=O)Nc2nncs2)cc1,1,-0.3% (inactive)
CCN(CC)C(C(=O)Nc1ccc(C(C)C)cc1)c1ccc2c(c1)OCO2 (stereo not given),1.48,-48.4% (inactive)
CCOC(=O)CNC(=O)Nc1cccc(Cl)c1C,1.04,-4.45% (inactive)
COc1ccc(CNC(=O)Nc2cccc(C(F)(F)F)c2)cc1OC,2.21,-121% (active)
COc1ccc(S(=O)(=O)c2ccc(O)cc2)cc1,0.992,0.8% (inactive)
O=C(Nc1ccccc1)Nc1nc(-c2ccc(F)cc2)cs1,1.62,-62.5% (inactive)
CN1CC(COCc2ccccc2)Oc2ccccc2S1(=O)=O (stereo not given),1.04,-4.4% (inactive)
OC[C@@H]1[C@@H](c2ccccc2)C(c2ccccc2)=NN1c1ccccc1,2.15,-115% (active)
O=C(C[C@H]1C[C@H](C(=O)N2CCCCC2)[C@@]2(CCc3ccccc3)c3[nH]c4cc(-c5ccco5)ccc4c3CCN2C1=O)NCc1ccco1,1.16,-16.1% (inactive)
Cc1ccccc1OCC(=O)OC(C)CN1CCN(C)CC1 (stereo not given),0.998,0.2% (inactive)
CCCN1C2CCCC1CC(NC(=O)c1cc(OC)c(OC)c(OC)c1)C2 (stereo not given),0.893,10.7% (inactive)
Cc1cccc(Cn2cnc3c(NS(C)(=O)=O)c(C)c(C)cc32)c1,1.13,-12.6% (inactive)
COc1ccc(OC)c(NS(=O)(=O)c2ccc(NC(C)=O)cc2)c1,0.988,1.15% (inactive)
Cc1ccccc1NC(=O)CCN1CCN(Cc2ccccc2)CC1,1.13,-13.2% (inactive)
Cc1ccc(C(C)NC(=S)NCc2ccc(F)cc2)c(C)c1 (stereo not given),1.39,-38.5% (inactive)
COc1ccc(S(=O)(=O)Nc2cc(C(C)C)c(O)cc2C)cc1,0.996,0.45% (inactive)
COc1ccc(C2/C=C\CN(S(=O)(=O)c3ccc(C)cc3)CC(=O)N2Cc2cccc(F)c2)cc1 (stereo not given),1.08,-8% (inactive)
Cc1ccc(SCc2nc3ccccc3n2CC(=O)Nc2ccccc2)cc1,1.56,-56% (inactive)
CCc1ccc(NC(=O)Nc2cccc(OC)c2)cc1,1.62,-62.5% (inactive)
CCc1ccc(NC(=O)Nc2ccc3c(c2)N(C)C(=O)CS3)cc1,2.14,-114% (active)
